This is a sample that favours compounds with a hit; in the whole collection about 3.8% have one here.
Mot1-301 SUMO – SUMOylation pathway inhibition by Mot1-301 growth rescue. S. cerevisiae Mot1-301 growth rescue, ATP luminescence, 38.5C; percent above DMSO median, 100 means doubled. growth rescue, % at 18.8 µM. actives 1% (n = 320,000). AID 2716;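 active = every valid replicate shows activation above 250% relative to neutral control wells; inactive = the rest, any valid replicate at or below 250%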
aDG glyco up – alpha-DG glycosylation activation; actives 0.22% (n = 360,000); Pro5-aDG cells, alpha-DG glycosylation AlphaScreen (IIH6); 0% Pro5, 100% B10-LARGE cell signal; activation, % at 10 µM;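 active = activation of at least 8% versus controls, or a plate z-score of at least 8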;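 note: Pro5 are CHO cells carrying HIG-tagged alpha-DG that lacks glycosylation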
Yeast superoxide – caloric restriction mimetics inhibiting age-related superoxide in yeast | S. cerevisiae aged cells, superoxide DHE fluorescence; active compounds read low | superoxide response (% of plate mean), % at 10 µM | actives 0.18% (n = 330,000);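 active = superoxide response under a set limit, about three screen SD below normal, cut at about 65% in these data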;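 note: yeast aged for seven days with compound at 30 °C before DHE staining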
MPTP inh – blocks calcium-induced mitochondrial swelling; actives 1.4% (n = 360,000); AID 602449; isolated mouse mitochondria, Ca2+ swelling absorbance, 30 min; inhibition, % at 10 µM;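 active = inhibition of 50% or more, scaled per plate between neutral and stimulator controls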
H9c2 protect – modulators protecting cardiomyocytes from myocardial damage; H9c2 cardiomyocytes, H2O2 injury protection, ATPLite, 2 h; protection from H2O2 cell death, % at 20 µM; AID 588492; actives 0.63% (n = 360,000);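 active = compounds giving at least 50% protection of heart cells from peroxide-induced death in the single-dose screen, raw or plate-pattern-corrected value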
FAS-TE inh – FAS thioesterase (human) inhibition; inhibition, % at 15 µM; recombinant FAS-TE, OMFH fluorogenic substrate, fluorescence endpoint; actives 0.67% (n = 360,000);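 active = compounds whose normalised, plate-corrected inhibition of enzyme fluorescence in the single-dose primary screen is 50% or more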
MPTP counter – mitochondrial membrane potential, counter-screen; inhibition, % at 10 µM; AID 624504; shares compounds with MPTP inh; actives 78% (n = 5,000); isolated mitochondria, Rhodamine 123 fluorescence; in the data active = inhibition above about 22%
Numbers stand for hits.

Screening O=C(NCc1cccs1)c1ccc2sc([C@@H]3O[C@H](CO)[C@H](O)[C@H](O)[C@H]3O)nc2c1 returned aDG glyco up inactive, MPTP inh inactive, H9c2 protect inactive and FAS-TE inh inactive.
`O=C1CN(C(=O)c2ccccc2Br)C(c2ccc(F)cc2)c2cc(F)ccc2N1` (stereo not given) gave Mot1-301 SUMO inactive, aDG glyco up inactive, Yeast superoxide inactive, MPTP inh inactive, H9c2 protect inactive and FAS-TE inh inactive.
Screening Cc1cccc(Nc2nc(NCc3ccco3)c3ccccc3n2)c1 returned Mot1-301 SUMO inactive, aDG glyco up inactive, Yeast superoxide inactive, MPTP inh 90.8, H9c2 protect inactive, FAS-TE inh inactive and MPTP counter 90.3.
For Cc1ccc(NS(=O)(=O)c2ccc3c(c2)C(=O)c2ccccc2C3=O)c(C)c1 the results were Mot1-301 SUMO inactive, aDG glyco up inactive, Yeast superoxide inactive, MPTP inh 82, H9c2 protect inactive, FAS-TE inh inactive and MPTP counter 72.
Screening C/C(=N\NC(=O)c1ccc(Br)cc1)C1C(=O)c2ccccc2C1=O returned Mot1-301 SUMO inactive, aDG glyco up inactive, Yeast superoxide inactive, MPTP inh 74, H9c2 protect inactive, FAS-TE inh inactive and MPTP counter 79.
`CC1CCC(NC(=O)c2cccc(S(=O)(=O)N3CCN(C)CC3)c2)CC1` (stereo not given) gave Mot1-301 SUMO inactive, aDG glyco up inactive, Yeast superoxide inactive, MPTP inh inactive, H9c2 protect inactive and FAS-TE inh inactive.
`Cc1ncc(CO)c(/C=N/NC(=S)Nc2ccc(Cl)c(Cl)c2)c1O` gave Mot1-301 SUMO inactive, aDG glyco up inactive, Yeast superoxide inactive, MPTP inh 87.3, H9c2 protect inactive, FAS-TE inh inactive and MPTP counter 69.6.
Screening O=C(Nc1nc(-c2ccccn2)cs1)c1ccc(S(=O)(=O)N2CCCCC2)cc1 returned Mot1-301 SUMO inactive and Yeast superoxide inactive.
For Cc1ccc(NC(=O)c2nc(S(=O)(=O)Cc3ccccc3)ncc2Cl)cc1 the results were Mot1-301 SUMO inactive, aDG glyco up inactive, Yeast superoxide inactive, MPTP inh inactive, H9c2 protect inactive and FAS-TE inh inactive.
`CN(C)S(=O)(=O)Oc1ccc(C(=O)Nc2cccc(C(F)(F)F)c2)cc1` gave Mot1-301 SUMO inactive, aDG glyco up inactive, Yeast superoxide inactive, MPTP inh 74.5, H9c2 protect inactive, FAS-TE inh inactive and MPTP counter 82.2.
For CCN1C(=O)[C@@H]2[C@H](C1=O)[C@@H]1CC(C(=O)OC)=C[C@@H](C(=O)OC)C3C1=C(C(=O)C3(CC)CC)[C@@H]2C (stereo not given in full) the results were Mot1-301 SUMO inactive and Yeast superoxide inactive.
CO/N=C/c1ccc(N2CCN(C(=O)c3ccc(Cl)cc3Cl)CC2)c([N+](=O)[O-])c1 was read as Mot1-301 SUMO inactive, aDG glyco up inactive, Yeast superoxide inactive, MPTP inh 77.5, H9c2 protect inactive, FAS-TE inh inactive and MPTP counter 59.9.
For COc1ccc(N2C(=O)CC(N(C)CCc3ccc(OC)c(OC)c3)C2=O)cc1 (stereo not given) the results were Mot1-301 SUMO inactive, aDG glyco up inactive, Yeast superoxide inactive, MPTP inh inactive, H9c2 protect inactive and FAS-TE inh inactive.
For CCOC(=O)c1ccc(NC(=O)NCc2ccc(OC)cc2)cc1 the results were Mot1-301 SUMO inactive, aDG glyco up inactive, Yeast superoxide inactive, MPTP inh inactive, H9c2 protect inactive and FAS-TE inh inactive.
For O=S(=O)(Nc1ncnc2scc(-c3ccc(F)cc3)c12)c1cc(F)ccc1F the results were Mot1-301 SUMO inactive, aDG glyco up inactive, Yeast superoxide inactive, MPTP inh 57, H9c2 protect inactive, FAS-TE inh inactive and MPTP counter 75.
For CC(=O)c1cccc(Nc2nc(-c3cccc([N+](=O)[O-])c3)cs2)c1 the results were Mot1-301 SUMO inactive, aDG glyco up inactive, Yeast superoxide inactive, MPTP inh 94, H9c2 protect inactive, FAS-TE inh inactive and MPTP counter 76.
COC(=O)C(NC(=O)c1ccc(F)cc1)(Nc1ncc(S(=O)(=O)c2ccc([N+](=O)[O-])cc2)s1)C(F)(F)F (stereo not given) was read as Mot1-301 SUMO inactive, aDG glyco up inactive, Yeast superoxide inactive, MPTP inh 89.9, H9c2 protect inactive, FAS-TE inh inactive and MPTP counter 87.7.
For Cc1cc([N+](=O)[O-])ccc1NC(=O)Nc1ccc(F)cc1F the results were Mot1-301 SUMO inactive, aDG glyco up inactive, Yeast superoxide inactive, MPTP inh 97.5, H9c2 protect inactive, FAS-TE inh inactive and MPTP counter 78.5.
O=C(CNC(=O)c1ccc(Br)o1)NCc1ccc(F)cc1 was read as Mot1-301 SUMO inactive, aDG glyco up inactive, Yeast superoxide inactive, MPTP inh inactive, H9c2 protect inactive and FAS-TE inh inactive.
O=C(COc1ccccc1/C=C1\SC(=S)NC1=O)Nc1ccc(F)cc1 was read as Mot1-301 SUMO inactive, aDG glyco up inactive, Yeast superoxide inactive, MPTP inh 61.0, H9c2 protect inactive, FAS-TE inh inactive and MPTP counter 77.6.
For O=C(Nc1ccc([N+](=O)[O-])cc1)Nc1nc(-c2ccc(Cl)s2)cs1 the results were Mot1-301 SUMO inactive, aDG glyco up inactive, Yeast superoxide inactive, MPTP inh 91.3, H9c2 protect inactive, FAS-TE inh inactive and MPTP counter 86.5.
`CN(Cc1ccc(F)cc1)S(=O)(=O)c1nnc(NC(=O)c2ccccc2Br)s1` gave Mot1-301 SUMO inactive, aDG glyco up inactive, Yeast superoxide inactive, MPTP inh 59.9, H9c2 protect inactive, FAS-TE inh inactive and MPTP counter 70.8.
`CC(C)C(OC(=O)c1nsc(Cl)c1Cl)C(=O)NCC1CCCO1` (stereo not given) gave Mot1-301 SUMO inactive, aDG glyco up inactive, Yeast superoxide inactive, MPTP inh inactive, H9c2 protect inactive and FAS-TE inh inactive.
`CC1(C(=O)NS(=O)(=O)c2ccccc2Cl)CCN1C(=O)c1ccccc1CCc1ccccc1` (stereo not given) gave aDG glyco up inactive, MPTP inh inactive, H9c2 protect inactive and FAS-TE inh inactive.
`COc1cc(/C=C2\SC(=S)N(CCC(=O)Nc3ccccc3)C2=O)cc(OC)c1OC` gave Mot1-301 SUMO inactive, aDG glyco up inactive, Yeast superoxide inactive, MPTP inh inactive, H9c2 protect inactive and FAS-TE inh inactive.
Screening Cc1ccc(N2CC(O)CSC2=Nc2ccccc2)cc1 (stereo not given) returned aDG glyco up inactive, MPTP inh inactive, H9c2 protect inactive and FAS-TE inh inactive.
For CCCCn1c(NC(=O)c2ccc(F)cc2)c(C#N)c2nc3ccccc3nc21 the results were Mot1-301 SUMO inactive and Yeast superoxide inactive.
COc1ccc(/C=C2/C(=O)N(c3nc4ccccc4s3)N=C2CSc2ccc(Cl)cc2)cc1 was read as Mot1-301 SUMO inactive, aDG glyco up inactive, Yeast superoxide inactive, MPTP inh 91, H9c2 protect inactive, FAS-TE inh inactive and MPTP counter 56.
For CN(c1ccccc1)S(=O)(=O)c1ccc(Cl)c(C(=O)OCC(=O)c2c(N)n(C)c(=O)n(C)c2=O)c1 the results were aDG glyco up inactive, MPTP inh inactive, H9c2 protect inactive and FAS-TE inh inactive.

High-throughput results as filed in PubChem BioAssay.
